The results in this text go back to PubChem BioAssay AID1985 (Southern Research Specialized Biocontainment Screening …, 2009).

In all, about 2,300 compounds went through this assay and about 1,000 (43%) were called active. So high a share suggests a set chosen from earlier hits. The list shows a part of the results. Results with a measured potency or affinity are listed apart. Unmarked numbers belong to inactive results. The rule behind the calls is not given here.

By inhibition is commonly meant the relative decrease from the control value, in per cent.

A short description of this assay: PhoP regulon inhibitor project modified counter assay, GFP fluorescence readout, dose response (AID 1985). The note with it: S. Typhi, 4 h; series mostly up to 150 µM; inhibition: at the top concentration.
Regarding `CC(=O)c1cccc(NC(=O)CCC2CCCC2)c1`, the “inhibition” value was -0.61%.

For `Cc1ccc(NC(=O)CCNC(=O)c2ccccc2)cc1F`, the “inhibition” value is 36.6%.

Turning to `COCC1CCCN(Cc2cn[nH]c2-c2cc3ccccc3o2)C1` (centres undefined), the “inhibition” value is 5.13%. In the case of `O=C(c1ccc2c3c(cccc13)CC2)C1CCCN(Cc2ncc[nH]2)C1` (centres undefined), the “inhibition” value was 3.47%. The result for `COc1ccccc1NC(=O)CSC1CC(=O)N(c2ccc3c(c2)OCO3)C1=O` (centres undefined) reads 6.29%; that for `NS(=O)(=O)c1ccc(CCNS(=O)(=O)c2cccc(C(=O)O)c2)cc1`, -5.2%; that for `COc1cccc(C(=O)CC(=O)C(=O)Nc2cc(OC)c(OC)c(OC)c2)c1`, 33.4%.

Take `Cc1ccc(/C=C2\SC(=S)N(c3cccnc3)C2=O)o1`: the “inhibition” value was 22.2%.

Regarding `COc1ccc(OC)c(NC(=O)CSc2nnc3ccc(-c4ccncc4)nn23)c1`, the “inhibition” value is 6.79%. Take `Cn1c(CN2CCCCC2)nc2cc(NS(=O)(=O)c3ccc(Cl)cc3)ccc21`: the “inhibition” value was -7.16%. For `CCOC(=O)C1=C(C)NC(=O)NC1c1ccc(NC(C)=O)cc1` (centres undefined), the “inhibition” value was 5.94%.

As to `COC(=O)CNC(=O)c1ccc(=O)oc1`, the “inhibition” value was 25%. In the case of `CN1CCN(c2ccc(C(=O)c3cn(-c4ccc(F)c(Cl)c4)nn3)cc2)CC1` it was -4.37%; in that of `CN1CCCN(C(=O)COc2ccc(F)cc2Cl)CC1`, 20.6%; in that of `CN1CCC(=C2c3ccccc3C=Cc3ccccc32)CC1`, -15%. Turning to `CCn1c(-c2ccncc2)n[nH]c1=S`, the “inhibition” value is 1.46%. The result for `COc1cc(C)c(Cl)cc1S(=O)(=O)n1cnc(C)c1` reads -2.41%. In the case of `Cn1c(=NC(=O)COc2ccccc2)sc2cccc(F)c21` it was -9.19%. In the case of `O=[N+]([O-])c1ccc(O)c2ncccc12` it was -27.7%; in that of `C#CC(=O)N(c1cccc(OC)c1)C(C(=O)NC1CCCC1)c1cccs1` (centres undefined), -7.78%; in that of `CCN(CC)CCSc1nnc2c3ccccc3n(Cc3ccccc3)c2n1`, 14.3%. In the case of `C=CCn1c(C)cc(C(=O)CSc2n[nH]c(N)n2)c1C`, the “inhibition” value was 6.5%.

With `O=[N+]([O-])c1ccc(N2CCNCC2)cc1NCc1cccnc1`, the “inhibition” value is -17.4%. In the case of `Cc1nc2scc(C)n2c(=O)c1S(=O)(=O)N1CCN(c2cccc(C(F)(F)F)c2)CC1` it was -15.5%; in that of `COc1nnc(-c2ccc(N3CCOCC3)c(NC(=O)c3ccc(C)cc3)c2)c2ccccc12`, 6.65%. The result for `CN(C)CCCN(C(=O)c1cc2cc([N+](=O)[O-])ccc2s1)c1nc2cc3c(cc2s1)OCCO3` reads 4.98%; that for `CCSC1=NCN(CCCC(=O)O)CN1`, 15%.

For the molecule `COc1cc(C(=O)N/N=C/c2coc3ccccc3c2=O)cc(OC)c1OC`, the “inhibition” value was 38.2%. The result for `CC(C)C(c1nnnn1Cc1ccccc1)N(CCCO)Cc1cc2cc3c(cc2[nH]c1=O)OCO3` (centres undefined) reads 31.3%; that for `CC(C)Cc1nc(N2CCOCC2)c(C#N)c2c1COC(C)(C)C2`, 7.33%. In the case of `CCNC(=S)N1CCN(CC)CC1` it was -3.05%; in that of `COc1ccc(OC)c(NC(=O)CCNS(=O)(=O)c2ccc3c(c2)c(=O)n(C)c(=O)n3C)c1`, -17.4%. In the case of `CCOC(=O)c1[nH]c2ccc(Cl)cc2c1NC(=O)c1nonc1C` it was -6%; in that of `Cc1ccc(/C=N/NC(=O)Cc2cccn2C)cc1`, -7.42%. With `Cc1cc(Cl)ccc1OCC(=O)N/N=C/c1ccncc1`, the “inhibition” value was 27%. The result for `NS(=O)(=O)c1cc2c(cc1Cl)NC(Cc1ccccc1)NS2(=O)=O` (centres undefined) reads 38.7%; that for `CN(Cc1ccccc1)S(=O)(=O)c1csc(C(N)=O)c1`, 22.6%; that for `Cn1cc(S(=O)(=O)Nc2ccc(OC(F)(F)F)cc2)c(=O)n(C)c1=O`, 25.2%.

Regarding `CCOc1ccc2ccccc2c1C(=O)N[C@@H]1C(=O)N2[C@@H]1SC(C)(C)[C@@H]2C(=O)O`, the “inhibition” value was -10.7%.

With `CN(C)C(=O)CSc1nnc(Cc2ccc([N+](=O)[O-])cc2)o1`, the “inhibition” value was -18.1%. Consider `O=C(c1ccccc1)N1CCN(c2ccc([N+](=O)[O-])c(NCc3ccco3)c2)CC1`, for which the “inhibition” value is 5.83%. With `COc1ccc(CCC(=O)NCc2cn3ccccc3n2)cc1`, the “inhibition” value was -11.1%. For the molecule `CCOC(=O)CSc1nnc2c(n1)C1(C)CCC2C1(C)C` (centres undefined), the “inhibition” value is -14.7%. Take `O=C(N/N=C/c1ccc(N2CCOCC2)cc1)c1ccc(O)cc1`: the “inhibition” value is 35.5%.

As to `CC(C)=CCN1CCN(Cc2nc(-c3ccccc3)cs2)CC1CCO` (centres undefined), the “inhibition” value was 3.84%. For `CC1CCCCN1S(=O)(=O)c1ccc(S(=O)(=O)NCCc2ccncc2)cc1` (centres undefined), the “inhibition” value was -8.76%. In the case of `Brc1ccc2nc(-c3c[nH]c4ccccc34)cn2c1` it was 17%. In the case of `Cc1cccc(OCC(=O)NNc2c3ccccc3nc3ccccc23)c1` it was 18.2%; in that of `CC1(C)CC(CCNC(=O)c2ccc(-n3cnnn3)cc2)CC(C)(C)N1`, -11.9%. The result for `Cc1cc(=O)n(CC(C)C)c(O)c1C#N` reads -9.81%; that for `Cc1onc(C(=O)/C=C/N(C)C)c1C(=O)Nc1nccs1`, -7.71%; that for `CCOc1ccccc1-c1cc(-c2ccccc2)nc2c1c(=O)n(C)c(=O)n2C`, -4.34%.

`C=C(C)COc1ccc2c(C)c(CCC(=O)NC3CC3)c(=O)oc2c1`: the “inhibition” value was 11.8%. The result for `N#Cc1ccc(-c2ccc(OCC(=O)NCCCN3CCCC3=O)cc2)cc1` reads 20.2%; that for `CC1(C)CC(=O)C(C(=O)/C=C/NCCc2ccccc2)C(=O)C1`, 24.8%. Turning to `CC(C)(C)c1ccc(NC(=O)NCc2ccco2)cc1`, the “inhibition” value was -27.9%. In the case of `Cc1ccc(SCc2[nH]nc3c2C(c2cccnc2)C(C#N)=C(N)O3)cc1` (centres undefined) it was -10.8%; in that of `Nc1cc(N2CCOCC2)c(Cl)cc1[N+](=O)[O-]`, 5.58%.

Regarding `C=C(C)Cn1c(SCC#N)nc2ccccc2c1=O`, the “inhibition” value is -7.42%. The result for `COc1cccc(CNC23CC4CC(CC(C4)C2)C3)c1OCc1ccccc1` reads -24.5%. The result for `Cc1ccc(NC(=S)NCc2cccnc2)cc1` reads 33.4%; that for `Cc1ccc(NC(=S)NCc2cccs2)cc1`, 2.63%; that for `COc1cccc(CNS(=O)(=O)c2ccc3c(c2)NC(=O)CS3)c1`, -14.7%. Regarding `CC(c1ccccc1)(c1ccccc1)c1ccncc1`, the “inhibition” value is 3%. The result for `CC(C)SCc1nc2ccccc2[nH]1` reads -25.3%; that for `Nc1cncc(C(=O)O)c1`, 0.69%. The result for `C/C(=N\NC(=O)COc1ccccc1[N+](=O)[O-])c1cccs1` reads -1.26%; that for `CCCC(=NCc1ccccc1)C1=C(O)C(C(=O)OC)C(C)(C)CC1=O` (centres undefined), -20.1%; that for `CN1C2=CC=CC=CC2=[N+](C)C12C=CC(=[N+]([O-])[O-])C=C2[N+](=O)[O-]` (centres undefined), 5.18%. In the case of `Cc1cc(Br)cc2cn[nH]c12` it was -9.69%; in that of `O=C(CCl)Nc1nccs1`, -39.9%. As to `CCCN1C(=O)c2ccc(C(=O)Nc3nccs3)cc2C1=O`, the “inhibition” value was -2.62%. The result for `O=C(Nc1ccccc1)Nc1cccc(Cl)c1` reads 29.5%. In the case of `O=C(COc1ccc2ccccc2c1)Nc1nccs1` it was 15.3%.
